Experiments:
Assay in all cases: log2 ratio of Biotin-Ahx-Ub-VS probe labelling (fragment/DMSO); higher = less target engagement (more negative = stronger competition), active = hit call of the paper (q ≤ 0.05, log2 ratio ≤ -1)
Conditions in all cases: compound concentration: 200 uM; treatment time: 3 h
OTUD6B = target: T1, OTUD6B (UniProt Q8N6M0)
T1 sequence (whole entry): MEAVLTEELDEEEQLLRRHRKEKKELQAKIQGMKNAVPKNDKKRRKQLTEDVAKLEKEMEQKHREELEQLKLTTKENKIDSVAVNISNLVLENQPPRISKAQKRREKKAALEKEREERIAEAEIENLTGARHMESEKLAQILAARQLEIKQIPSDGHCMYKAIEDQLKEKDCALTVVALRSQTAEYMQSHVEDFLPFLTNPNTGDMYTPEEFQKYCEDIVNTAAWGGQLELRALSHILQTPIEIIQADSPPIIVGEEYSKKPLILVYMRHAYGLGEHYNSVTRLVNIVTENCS
Method in brief: (§1)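 Triplicate samples of HEK293T lysate, 495 µg each, received fragment at 200 µM or vehicle for 3 h, followed by Biotin-Ahx-Ub-VS (0.5 µM final) for 1 h. After NeutrAvidin enrichment of labelled DUBs and LysC/trypsin digestion, peptides were run by diaPASEF LC-MS/MS. The values are average log2 fragment/vehicle ratios from global-median-normalised Spectronaut label-free quantities, tested by unpaired t-test on proteins having ≥2 unique peptides.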

OTUD7B = target: T2, OTUD7B (UniProt Q6GQQ9)
T2 sequence (whole entry): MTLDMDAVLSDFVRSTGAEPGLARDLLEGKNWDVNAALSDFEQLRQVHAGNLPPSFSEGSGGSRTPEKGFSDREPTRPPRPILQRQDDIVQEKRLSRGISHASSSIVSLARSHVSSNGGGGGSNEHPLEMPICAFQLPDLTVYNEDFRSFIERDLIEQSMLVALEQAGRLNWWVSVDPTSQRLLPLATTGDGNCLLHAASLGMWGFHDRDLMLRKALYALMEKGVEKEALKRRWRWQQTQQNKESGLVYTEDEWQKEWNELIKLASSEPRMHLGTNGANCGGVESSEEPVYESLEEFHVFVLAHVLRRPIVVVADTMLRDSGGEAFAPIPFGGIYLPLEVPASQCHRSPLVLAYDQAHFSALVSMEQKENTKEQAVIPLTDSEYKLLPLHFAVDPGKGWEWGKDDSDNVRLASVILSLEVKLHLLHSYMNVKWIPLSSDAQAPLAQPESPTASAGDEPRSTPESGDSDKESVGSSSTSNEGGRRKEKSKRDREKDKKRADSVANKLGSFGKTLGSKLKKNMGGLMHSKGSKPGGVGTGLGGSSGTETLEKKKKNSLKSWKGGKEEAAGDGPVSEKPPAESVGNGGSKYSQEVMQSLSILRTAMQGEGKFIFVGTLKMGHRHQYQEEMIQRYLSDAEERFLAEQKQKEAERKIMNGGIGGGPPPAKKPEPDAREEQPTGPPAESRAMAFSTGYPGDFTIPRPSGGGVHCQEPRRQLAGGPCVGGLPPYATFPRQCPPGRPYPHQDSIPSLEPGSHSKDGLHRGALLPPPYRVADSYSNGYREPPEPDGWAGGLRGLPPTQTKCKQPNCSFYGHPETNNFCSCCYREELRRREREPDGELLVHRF
Method in brief: as §1

PRPF8 = PRPF8 (UniProt Q6P2Q9)
Method in brief: as §1

PSMD7 = target: T3, PSMD7 (UniProt P51665)
T3 sequence (whole entry): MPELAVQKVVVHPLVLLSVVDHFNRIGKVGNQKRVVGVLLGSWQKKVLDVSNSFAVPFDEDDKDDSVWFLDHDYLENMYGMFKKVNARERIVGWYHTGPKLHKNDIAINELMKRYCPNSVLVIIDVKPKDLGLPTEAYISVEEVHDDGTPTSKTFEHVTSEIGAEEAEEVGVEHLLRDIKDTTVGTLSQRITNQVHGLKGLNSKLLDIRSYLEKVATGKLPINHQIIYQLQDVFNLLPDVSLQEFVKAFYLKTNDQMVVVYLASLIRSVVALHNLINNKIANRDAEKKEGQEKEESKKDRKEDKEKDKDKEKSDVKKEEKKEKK
Method in brief: as §1

UCHL1 = UCHL1 (UniProt P09936)
Method in brief: as §1

UCHL3 = target: T4, UCHL3 (UniProt P15374)
T4 sequence (whole entry): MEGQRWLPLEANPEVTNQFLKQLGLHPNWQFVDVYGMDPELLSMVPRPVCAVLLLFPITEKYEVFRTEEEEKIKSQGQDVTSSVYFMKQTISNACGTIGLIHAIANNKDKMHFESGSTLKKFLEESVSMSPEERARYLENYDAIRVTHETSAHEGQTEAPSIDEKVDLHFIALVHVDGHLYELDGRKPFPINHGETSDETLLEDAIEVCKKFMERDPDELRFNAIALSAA
Method in brief: as §1

UCHL5 = target: T5, UCHL5 (UniProt Q9Y5K5)
T5 sequence (whole entry): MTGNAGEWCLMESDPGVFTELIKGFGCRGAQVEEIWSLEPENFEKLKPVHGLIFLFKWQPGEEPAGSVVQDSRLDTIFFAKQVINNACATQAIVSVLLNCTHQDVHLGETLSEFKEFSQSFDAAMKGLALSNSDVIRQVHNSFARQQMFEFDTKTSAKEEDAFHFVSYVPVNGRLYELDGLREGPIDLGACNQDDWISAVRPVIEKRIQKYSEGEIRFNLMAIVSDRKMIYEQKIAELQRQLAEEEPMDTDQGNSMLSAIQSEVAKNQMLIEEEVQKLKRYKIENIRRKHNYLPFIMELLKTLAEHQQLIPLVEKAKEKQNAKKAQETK
Method in brief: as §1

USP10 = USP10 (UniProt Q14694)
Method in brief: as §1

USP15 = target: T6, USP15 (UniProt Q9Y4E8)
T6 sequence (whole entry): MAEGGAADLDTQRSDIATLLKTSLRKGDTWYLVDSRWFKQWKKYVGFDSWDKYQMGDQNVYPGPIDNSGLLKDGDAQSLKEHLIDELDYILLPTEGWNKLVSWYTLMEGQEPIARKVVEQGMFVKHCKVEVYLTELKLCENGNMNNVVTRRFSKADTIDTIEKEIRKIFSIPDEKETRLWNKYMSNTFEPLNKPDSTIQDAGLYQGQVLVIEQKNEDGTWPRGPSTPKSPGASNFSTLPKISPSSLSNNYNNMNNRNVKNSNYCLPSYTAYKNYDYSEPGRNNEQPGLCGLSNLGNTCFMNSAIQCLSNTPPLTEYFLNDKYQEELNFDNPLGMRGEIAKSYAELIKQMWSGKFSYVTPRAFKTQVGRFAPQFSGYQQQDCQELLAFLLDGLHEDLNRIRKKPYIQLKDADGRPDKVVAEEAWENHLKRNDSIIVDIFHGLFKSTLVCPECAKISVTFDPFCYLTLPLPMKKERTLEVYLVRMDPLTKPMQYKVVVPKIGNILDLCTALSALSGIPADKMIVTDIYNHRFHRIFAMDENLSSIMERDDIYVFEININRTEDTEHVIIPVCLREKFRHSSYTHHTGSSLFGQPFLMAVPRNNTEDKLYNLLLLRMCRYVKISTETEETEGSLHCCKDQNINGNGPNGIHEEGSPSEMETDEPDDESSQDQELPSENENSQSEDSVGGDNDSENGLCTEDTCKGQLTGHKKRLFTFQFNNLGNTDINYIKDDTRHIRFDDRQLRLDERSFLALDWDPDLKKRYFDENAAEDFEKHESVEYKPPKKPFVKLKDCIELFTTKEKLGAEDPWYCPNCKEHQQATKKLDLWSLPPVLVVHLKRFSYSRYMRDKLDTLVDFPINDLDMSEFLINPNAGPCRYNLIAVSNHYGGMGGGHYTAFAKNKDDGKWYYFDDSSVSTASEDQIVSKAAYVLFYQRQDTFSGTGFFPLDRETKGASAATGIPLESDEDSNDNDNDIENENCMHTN
Method in brief: as §1

USP16 = USP16 (UniProt Q9Y5T5)
Method in brief: as §1

Measured: log2 ratio of Biotin-Ahx-Ub-VS probe labelling

Chain of USP16 (Q9Y5T5 whole entry, looked up): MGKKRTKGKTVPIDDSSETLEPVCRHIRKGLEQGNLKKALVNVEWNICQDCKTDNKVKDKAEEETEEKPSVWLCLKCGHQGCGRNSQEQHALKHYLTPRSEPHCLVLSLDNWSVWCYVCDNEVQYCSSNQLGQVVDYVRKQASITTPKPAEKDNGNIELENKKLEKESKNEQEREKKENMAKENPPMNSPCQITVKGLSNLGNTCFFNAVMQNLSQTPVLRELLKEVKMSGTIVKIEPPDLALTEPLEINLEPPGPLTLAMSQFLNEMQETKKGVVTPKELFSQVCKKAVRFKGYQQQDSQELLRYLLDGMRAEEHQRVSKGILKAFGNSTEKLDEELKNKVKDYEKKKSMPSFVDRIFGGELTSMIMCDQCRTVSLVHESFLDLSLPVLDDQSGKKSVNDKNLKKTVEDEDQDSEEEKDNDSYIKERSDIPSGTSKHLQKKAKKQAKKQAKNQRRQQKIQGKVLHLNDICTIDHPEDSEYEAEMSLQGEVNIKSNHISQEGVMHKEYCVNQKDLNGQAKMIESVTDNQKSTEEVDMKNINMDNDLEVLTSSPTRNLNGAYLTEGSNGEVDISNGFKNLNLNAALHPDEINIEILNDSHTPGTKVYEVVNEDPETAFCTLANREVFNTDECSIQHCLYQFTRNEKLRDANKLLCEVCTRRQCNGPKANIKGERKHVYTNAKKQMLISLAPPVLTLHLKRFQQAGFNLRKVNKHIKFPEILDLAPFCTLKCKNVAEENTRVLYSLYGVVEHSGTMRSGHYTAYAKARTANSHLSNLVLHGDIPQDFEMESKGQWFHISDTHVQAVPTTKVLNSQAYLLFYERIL
Chain of USP10 (Q14694 whole entry): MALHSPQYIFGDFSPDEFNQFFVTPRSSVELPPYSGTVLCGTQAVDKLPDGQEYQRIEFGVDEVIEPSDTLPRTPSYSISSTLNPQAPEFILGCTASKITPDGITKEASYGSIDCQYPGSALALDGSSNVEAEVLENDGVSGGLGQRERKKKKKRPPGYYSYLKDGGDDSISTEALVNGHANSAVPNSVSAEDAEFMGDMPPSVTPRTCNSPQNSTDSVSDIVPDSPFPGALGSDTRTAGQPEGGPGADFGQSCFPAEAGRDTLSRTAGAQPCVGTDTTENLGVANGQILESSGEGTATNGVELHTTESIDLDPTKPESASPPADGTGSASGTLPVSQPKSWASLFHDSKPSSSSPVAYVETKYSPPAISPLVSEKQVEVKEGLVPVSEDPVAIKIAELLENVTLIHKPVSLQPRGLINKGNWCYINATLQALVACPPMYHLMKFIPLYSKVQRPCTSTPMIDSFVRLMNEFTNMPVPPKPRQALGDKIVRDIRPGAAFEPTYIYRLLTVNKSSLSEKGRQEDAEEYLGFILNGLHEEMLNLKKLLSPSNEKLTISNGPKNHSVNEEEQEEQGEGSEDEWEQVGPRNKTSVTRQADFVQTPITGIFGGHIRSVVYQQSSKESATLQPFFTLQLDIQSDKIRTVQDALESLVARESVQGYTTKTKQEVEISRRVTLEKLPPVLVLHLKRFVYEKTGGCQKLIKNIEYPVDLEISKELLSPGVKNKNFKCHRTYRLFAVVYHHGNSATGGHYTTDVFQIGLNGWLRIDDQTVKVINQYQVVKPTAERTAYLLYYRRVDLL
Chain of UCHL1 (P09936 whole entry, looked up): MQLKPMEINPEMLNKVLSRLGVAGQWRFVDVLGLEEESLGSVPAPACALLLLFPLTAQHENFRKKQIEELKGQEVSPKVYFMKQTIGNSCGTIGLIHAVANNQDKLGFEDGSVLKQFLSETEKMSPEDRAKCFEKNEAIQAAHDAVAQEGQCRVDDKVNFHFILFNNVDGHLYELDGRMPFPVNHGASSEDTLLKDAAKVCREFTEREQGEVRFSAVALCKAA

O=C(CCl)N1CCC(C(O)c2ccc(F)cc2)CC1 (stereo not given)
active: UCHL1 -1.31
inactive: OTUD6B 0.0694 | OTUD7B -0.134 | PRPF8 -0.0885 | PSMD7 -0.0381 | UCHL3 0.426 | UCHL5 0.12 | USP10 -0.257 | USP15 0.278 | USP16 0.191

Reference: the supplement of paper PMC11732987, “Enantioselective OTUD7B fragment discovery through chemoproteomics screening and high-throughput optimisation” (Communications Chemistry, 2025)
